Assay results reported in PubChem BioAssay (NCI).
This is part of a sample that, as a whole, favours compounds with a hit. Of some 83,000 tested, about 20% had one in any assay.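 Compound tested at a single concentration for 48 hours in 96-well plates; a percent growth value below 10 was scored as active.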 The source made the active and inactive calls.

Tested on: NCI-H322M lung
Experiment: NCI-60 one-dose screen, 48 h (100 = growth as untreated, 0 = no growth, -100 = all killed)
Conditions: 10 µM unless noted

Row | SMILES | growth
1 | CC(C)CCC[C@@H](C)[C@H]1CC[C@H]2[C@@H](Nc3ccc(O)cc3)CCC[C@]12C | 105% (inactive)
2 | O=C(Nc1ccccc1)Nc1cccc(Oc2nnc(Cl)c3ccccc23)c1 | 47.3% (inactive)
3 | CCCCNC(=O)Oc1ccc2c(=O)c3sc4c(=O)c5ccccc5c(=O)c4c3c(=O)c2c1 | -96.8% (active)
4 | COc1nc(N(C)O)nc(N(C)O)n1 | 37.7% (inactive)
5 | N=c1sc(Cc2ccc(Cl)cc2)cn1CC(=O)c1ccc(F)cc1 | 76.4% (inactive)
6 | Cc1ccc(-c2cc(-c3ccccc3C)[nH]c(=O)c2C#N)s1 | 79.1% (inactive)
7 | O=C1/C(=C\c2c[nH]c3ccccc23)c2ccccc2N1c1c(Cl)cccc1Cl | 18.8% (inactive)
8 | COc1ccc(C2C(c3nn[nH]n3)=C(N)Oc3c2ccc2ccccc32)cc1 (stereo unspecified) | 85.1% (inactive)
9 | CCCCCCCOc1c(OC)cc(C2CC(=O)Nc3c2c(C)nn3-c2nc3ccccc3[nH]2)cc1OC (stereo unspecified) | 2.06% (active)
10 | Cc1c(C(=O)OC(=NC2CCCCC2)NC2CCCCC2)sc2c1c(=O)nc1c(C#N)n[nH]n12 | 115% (inactive)
11 | C[n+]1cccc(CC(=O)NO)c1 | 97.2% (inactive)
12 | c1c[nH]c(CNC2CCCCC2)c1 | 104% (inactive)
13 | N#C/C(=C\c1ccc(Br)cc1)n1nnc2cc(F)c(F)cc21 | 58.6% (inactive)
14 | CC1(C)CC[C@]2(C(=O)N3CCOCC3)CC[C@]3(C)C(=CC[C@@H]4[C@@]5(C)CC[C@H](OC(=O)c6cccnc6)C(C)(C)[C@@H]5CC[C@]43C)[C@@H]2C1 | 88.2% (inactive)
15 | O=C(c1ccccc1)c1c(/C=C/c2ccccc2)nc2ccccc2c1/C=C/c1ccc(Br)cc1 | 96.7% (inactive)
16 | O=C(COc1ccc(/C=C2\Oc3ccccc3C2=O)cc1)Nc1nc2c(s1)CCCC2 | 115% (inactive)
17 | Cc1ccc(Cl)c(NS(=O)(=O)c2ccc(-c3cnc(C4CC4)o3)cc2)c1 | 44.4% (inactive)
18 | Cc1ccc2nc(C)c(-c3nnc(SCc4ccc(C#N)cc4)o3)n2c1 | 90.7% (inactive)
19 | CC1=C(SCCC(=O)OC(C[Se]C2=C(C)C(=O)c3ccccc3C2=O)C(=O)NCCCCCC(=O)OCc2ccccc2)C(=O)c2ccccc2C1=O (stereo unspecified) | 8.06% (active)

Row | SMILES | growth
20 | NNC(=O)c1nc(N)n(-c2ccc(S(N)(=O)=O)cc2)n1 | 97.3% (inactive)
21 | Cn1c(=O)c2[nH]c(NN)nc2n(C)c1=O | 118% (inactive)
22 | O=C(/C=C/c1cccc(O)c1)c1cccc(-n2cc(-c3ccc4ccccc4c3)[nH]c2=O)c1 | 4.64% (active)
23 | O=C(/C=C/c1ccco1)c1ccc(Nc2nc(Nc3ccc(F)cc3)nc(Nc3ccc(Cl)cc3)n2)cc1 | 48.3% (inactive)
24 | O=C1OC(c2nc3ccccc3s2)=C/C1=C\c1ccc(O)cc1 | 110% (inactive)
25 | COc1ccc(-c2c(N)n[nH]c2-c2ccc(Cl)cc2O)cc1OC | 92.4% (inactive)
26 | O=C(Nc1cccc(Cl)c1)c1cc(N=Nc2ccc([N+](=O)[O-])cc2Cl)ccc1O | 94.2% (inactive)
27 | CCN(CC)CCN1C(=O)c2c(c(C)c3c(oc4cc(O)ccc43)c2C)C1=O | 89.1% (inactive)
28 | CNC(=O)c1cc(Oc2ccc3nc(Nc4ccc(Cl)c(C(F)(F)F)c4)ccc3c2)ccn1 | 89.2% (inactive)
29 | CCCc1cc2c(=O)c(C(=O)OC)c[nH]c2cc1N(CC)CC | 84.2% (inactive)
30 | COc1cc(/C=N/NC(=O)Cn2c(C(C)C)nc3ccccc32)ccc1O | 93.5% (inactive)
31 | COc1ccc(C(=O)COc2ccc(/C=C3\Oc4ccccc4C3=O)cc2)cc1 | 108% (inactive)
32 | CCN(CCNc1ccc(C)c2sc3ccccc3c(=O)c12)CC(C)(C)O | 90.4% (inactive)
33 | O=C(CSc1nnc(-c2ccc(NC(=O)c3cccnc3)cc2)o1)N[C@@H](Cc1ccc(O)cc1)C(=O)O | 99.8% (inactive)
34 | CN(C)c1ccc(/C=C/C(=O)c2cccc(Nc3nc(Nc4ccccc4)nc(Nc4ccccc4)n3)c2)cc1 | 93.5% (inactive)
35 | N#C/C(=C\c1ccc(-c2ccccc2F)o1)c1nc(-c2ccco2)cs1 | 94.1% (inactive)
36 | Cc1ccc(C(=O)CSc2nc(-c3ccc(Br)cc3)c(C#N)c(=O)[nH]2)cc1 | 100% (inactive)
37 | COc1ccc(-c2nc3sccn3c2-c2cc(-c3cc(OC)c(OC)c(OC)c3)on2)cc1 | 102% (inactive)
38 | c1ccc(-c2nc([P+](c3ccccc3)(c3ccccc3)c3ccccc3)c(N3CCOCC3)o2)cc1 | 21% (inactive)

Tested on: HOP-62 NSCLC
Experiment: as above
Conditions: 10 µM unless noted

Row | SMILES | growth
39 | CC(C)CCC[C@@H](C)[C@H]1CC[C@H]2[C@@H](Nc3ccc(O)cc3)CCC[C@]12C | 108% (inactive)
40 | O=C(Nc1ccccc1)Nc1cccc(Oc2nnc(Cl)c3ccccc23)c1 | -43.4% (active)
41 | CCCCNC(=O)Oc1ccc2c(=O)c3sc4c(=O)c5ccccc5c(=O)c4c3c(=O)c2c1 | -79.1% (active)
42 | COc1nc(N(C)O)nc(N(C)O)n1 | 26.6% (inactive)
43 | N=c1sc(Cc2ccc(Cl)cc2)cn1CC(=O)c1ccc(F)cc1 | 102% (inactive)
44 | Cc1ccc(-c2cc(-c3ccccc3C)[nH]c(=O)c2C#N)s1 | 90.4% (inactive)
45 | O=C1/C(=C\c2c[nH]c3ccccc23)c2ccccc2N1c1c(Cl)cccc1Cl | 19.6% (inactive)
46 | COc1ccc(C2C(c3nn[nH]n3)=C(N)Oc3c2ccc2ccccc32)cc1 (stereo unspecified) | 70.3% (inactive)
47 | CCCCCCCOc1c(OC)cc(C2CC(=O)Nc3c2c(C)nn3-c2nc3ccccc3[nH]2)cc1OC (stereo unspecified) | -22.6% (active)
48 | Cc1c(C(=O)OC(=NC2CCCCC2)NC2CCCCC2)sc2c1c(=O)nc1c(C#N)n[nH]n12 | 89.5% (inactive)
49 | C[n+]1cccc(CC(=O)NO)c1 | 92.7% (inactive)
50 | c1c[nH]c(CNC2CCCCC2)c1 | 103% (inactive)
51 | N#C/C(=C\c1ccc(Br)cc1)n1nnc2cc(F)c(F)cc21 | 25.9% (inactive)
52 | CC1(C)CC[C@]2(C(=O)N3CCOCC3)CC[C@]3(C)C(=CC[C@@H]4[C@@]5(C)CC[C@H](OC(=O)c6cccnc6)C(C)(C)[C@@H]5CC[C@]43C)[C@@H]2C1 | 78.7% (inactive)
53 | O=C(c1ccccc1)c1c(/C=C/c2ccccc2)nc2ccccc2c1/C=C/c1ccc(Br)cc1 | 101% (inactive)
54 | O=C(COc1ccc(/C=C2\Oc3ccccc3C2=O)cc1)Nc1nc2c(s1)CCCC2 | 44.2% (inactive)
55 | Cc1ccc(Cl)c(NS(=O)(=O)c2ccc(-c3cnc(C4CC4)o3)cc2)c1 | 42.7% (inactive)
56 | Cc1ccc2nc(C)c(-c3nnc(SCc4ccc(C#N)cc4)o3)n2c1 | 97.6% (inactive)
57 | CC1=C(SCCC(=O)OC(C[Se]C2=C(C)C(=O)c3ccccc3C2=O)C(=O)NCCCCCC(=O)OCc2ccccc2)C(=O)c2ccccc2C1=O (stereo unspecified) | 12.8% (inactive)

Row | SMILES | growth
58 | NNC(=O)c1nc(N)n(-c2ccc(S(N)(=O)=O)cc2)n1 | 90.6% (inactive)
59 | Cn1c(=O)c2[nH]c(NN)nc2n(C)c1=O | 120% (inactive)
60 | O=C(/C=C/c1cccc(O)c1)c1cccc(-n2cc(-c3ccc4ccccc4c3)[nH]c2=O)c1 | -20.9% (active)
61 | O=C(/C=C/c1ccco1)c1ccc(Nc2nc(Nc3ccc(F)cc3)nc(Nc3ccc(Cl)cc3)n2)cc1 | 96.2% (inactive)
62 | O=C1OC(c2nc3ccccc3s2)=C/C1=C\c1ccc(O)cc1 | 91.8% (inactive)
63 | COc1ccc(-c2c(N)n[nH]c2-c2ccc(Cl)cc2O)cc1OC | 91.5% (inactive)
64 | O=C(Nc1cccc(Cl)c1)c1cc(N=Nc2ccc([N+](=O)[O-])cc2Cl)ccc1O | 72.9% (inactive)
65 | CCN(CC)CCN1C(=O)c2c(c(C)c3c(oc4cc(O)ccc43)c2C)C1=O | 93.1% (inactive)
66 | CNC(=O)c1cc(Oc2ccc3nc(Nc4ccc(Cl)c(C(F)(F)F)c4)ccc3c2)ccn1 | 85.1% (inactive)
67 | CCCc1cc2c(=O)c(C(=O)OC)c[nH]c2cc1N(CC)CC | 90% (inactive)
68 | COc1cc(/C=N/NC(=O)Cn2c(C(C)C)nc3ccccc32)ccc1O | 92.9% (inactive)
69 | COc1ccc(C(=O)COc2ccc(/C=C3\Oc4ccccc4C3=O)cc2)cc1 | 90.8% (inactive)
70 | CCN(CCNc1ccc(C)c2sc3ccccc3c(=O)c12)CC(C)(C)O | 82.8% (inactive)
71 | O=C(CSc1nnc(-c2ccc(NC(=O)c3cccnc3)cc2)o1)N[C@@H](Cc1ccc(O)cc1)C(=O)O | 98% (inactive)
72 | CN(C)c1ccc(/C=C/C(=O)c2cccc(Nc3nc(Nc4ccccc4)nc(Nc4ccccc4)n3)c2)cc1 | 86.5% (inactive)
73 | N#C/C(=C\c1ccc(-c2ccccc2F)o1)c1nc(-c2ccco2)cs1 | 89% (inactive)
74 | Cc1ccc(C(=O)CSc2nc(-c3ccc(Br)cc3)c(C#N)c(=O)[nH]2)cc1 | 89.1% (inactive)
75 | COc1ccc(-c2nc3sccn3c2-c2cc(-c3cc(OC)c(OC)c(OC)c3)on2)cc1 | 106% (inactive)
76 | c1ccc(-c2nc([P+](c3ccccc3)(c3ccccc3)c3ccccc3)c(N3CCOCC3)o2)cc1 | -2.79% (active)
